TRAIL sens C8: viability loss with TRAIL in NB7+C8 cells, primary screen, TRAIL sensitizer project, cell-based, ATPlite luminescence; inhibition (viability loss, TRAIL sensitization), % at 10 µM; 360,000 compounds, 1% hits; AID 624354, 2012;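 active = compounds causing at least 50% loss of cell viability in the single-dose screen, relative to plate controls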
KKLEB tox: cytotoxicity in KKLEB CF airway cells, primary screen, cytotoxicity control for CF NF-kB inhibitor project, cell-based, uHTS, fluorescence assay plates. KKLEB CF airway cells viability, ATPlite luminescence, overnight; active compounds read low; cells stimulated with P. aeruginosa culture filtrate. AID 602141, 2011. 360,000 compounds, 0.36% hits. activity change (cytotoxicity), % at 5 µM;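 active = corrected activity change at or below -50% at 5 µM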
CF NFkB block: inhibitors of PAF-induced NF-kB signaling, primary screen, cell-based, GFP fluorescence, uHTS. AID 588850, 2011. 360,000 compounds, 0.86% hits. KKLEB NF-kB-GFP reporter, GFP fluorescence overnight. inhibition, % at 5 µM;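 active = at least 50% inhibition at 5 µM, scaled per plate between neutral and stimulator controls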;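 also: PAF is a Pseudomonas aeruginosa culture filtrate used as stimulus; plate controls were PAF-stimulated DMSO wells for no effect and unstimulated DMSO wells for full effect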
HIF-2a inh: HIF-2a reporter inhibitors, primary screen, luminescence, 786-0 RCC cells | 360,000 compounds, 0.72% hits | inhibition, % at 18.8 µM | AID 624352, 2012 | 786-0 RCC cells HIF-2a reporter, luciferase luminescence, overnight;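 active = inhibition of the luminescence signal of 40% or more relative to plate controls, in a single-dose primary screen at 18.75 µM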
iPSC survival up: enhancers of single-cell hiPSC survival, primary screen, ATPlite luminescence | 100% = ROCK inhibitor wells, 0% = DMSO | survival enhancement, % at 20 µM | 360,000 compounds, 0.044% hits | AID 602274, 2012; in the data active = survival enhancement above about 18%;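 also: cells exposed to compounds for 16 hours before the ATP read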
PPC-1+TRAIL kill: compounds killing PPC-1 cancer cells with TRAIL present, primary screen, TRAIL potentiator project, ATPLite luminescence, uHTS; 220,000 compounds, 0.41% hits; PPC-1 cells + TRAIL, ATPLite viability luminescence; cell killing (% activity), % at 4 µM or 5 µM; AID 1443, 2008;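 active = cell killing above 50% in the first pass at 4 µM, then a duplicate retest at 5 µM averaging 50% or more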;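 also: plate controls were cells with TRAIL plus DMSO for no effect and medium-only wells lacking cells for full effect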
PPC1 cytotox: cytotoxicity in PPC-1 cells, confirmation, cytotoxicity control for TRAIL apoptosis potentiator project, cell-based, ATP content luminescence | shares compounds with PPC-1+TRAIL kill | cytotoxicity, % at 5 µM | 1,200 compounds, 50% hits | AID 1447, 2008 | PPC-1 viability, ATPlite luminescence, overnight;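 active = reconfirmed compounds whose average cytotoxicity reaches 50% or more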;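 also: 0% = DMSO-treated cells and 100% = wells holding medium but no cells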
CF NFkB inh conf: inhibitors of PAF-induced NF-kB signaling, retest, confirmation, cell-based, GFP fluorescence, single concentration; shares compounds with CF NFkB block; KKLEB CF airway cells, overnight; inhibition, % at 5 µM; 1,300 compounds, 64% hits; AID 602472, 2012; in the data active = inhibition above about 40%;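 also: stimulus PAF is a Pseudomonas aeruginosa filtrate and not platelet activating factor; plate controls were DMSO wells with stimulus for no effect and unstimulated DMSO wells for full effect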
Mdm2 MdmX conf: retested Mdm2-MdmX interaction blockers, confirmation, cell-based, luminescence, single concentration, set 2; shares compounds with HIF-2a inh; SaOS-2 split-luciferase Mdm2/MdmX complementation; inhibition, % at 8 µM; 740 compounds, 99% hits; AID 504601, 2011;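 active = mean inhibition of the luminescence signal across two replicates at or above 26 percent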
Target sequence (O15151 whole entry, looked up): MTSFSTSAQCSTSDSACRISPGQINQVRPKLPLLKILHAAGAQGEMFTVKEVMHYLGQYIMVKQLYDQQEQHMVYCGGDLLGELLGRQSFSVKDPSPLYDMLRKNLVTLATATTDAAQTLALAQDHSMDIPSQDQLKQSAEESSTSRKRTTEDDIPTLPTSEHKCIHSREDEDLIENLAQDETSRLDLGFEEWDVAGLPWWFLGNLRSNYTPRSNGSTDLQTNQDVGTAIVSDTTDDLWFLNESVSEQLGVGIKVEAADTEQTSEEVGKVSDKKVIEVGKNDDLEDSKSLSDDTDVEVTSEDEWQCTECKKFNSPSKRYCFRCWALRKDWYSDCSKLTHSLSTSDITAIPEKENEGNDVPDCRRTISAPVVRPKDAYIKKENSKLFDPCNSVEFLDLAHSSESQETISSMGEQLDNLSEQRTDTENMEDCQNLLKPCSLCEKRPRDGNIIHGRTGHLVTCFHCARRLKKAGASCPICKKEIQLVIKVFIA
Target sequence (Q00987 whole entry, looked up): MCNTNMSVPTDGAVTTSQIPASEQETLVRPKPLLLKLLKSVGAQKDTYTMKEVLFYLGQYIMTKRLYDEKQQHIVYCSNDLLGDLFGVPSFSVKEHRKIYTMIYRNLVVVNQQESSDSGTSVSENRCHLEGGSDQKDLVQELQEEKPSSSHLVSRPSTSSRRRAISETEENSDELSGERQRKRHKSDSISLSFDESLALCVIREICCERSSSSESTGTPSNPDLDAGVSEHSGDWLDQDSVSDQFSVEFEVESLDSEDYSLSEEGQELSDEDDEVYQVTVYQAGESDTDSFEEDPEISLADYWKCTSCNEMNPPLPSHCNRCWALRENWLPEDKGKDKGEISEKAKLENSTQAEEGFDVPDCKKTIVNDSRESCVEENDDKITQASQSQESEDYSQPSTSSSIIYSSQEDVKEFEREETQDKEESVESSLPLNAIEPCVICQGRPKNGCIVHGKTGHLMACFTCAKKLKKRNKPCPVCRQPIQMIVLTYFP
HIF-2a inh conf: HIF-2a reporter inhibitor retest, confirmation, luminescence, 786-0 RCC cells | shares compounds with HIF-2a inh | HIF-2a luciferase reporter luminescence, overnight | inhibition, % at 18.8 µM | 1,800 compounds, 56% hits;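 active = mean inhibition across four replicates of at least 40 percent at the single tested concentration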
HIF-1a cs: HIF-1a luciferase reporter signal reduction – MiaPaCa-2 cells, single concentration, counter-screen for HIF-2a inhibitor project, confirmation; shares compounds with HIF-2a inh; MiaPaCa-2 HIF-1a luciferase reporter, desferoxamine, overnight; inhibition, % at 18.8 µM; 1,800 compounds, 72% hits;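 active = mean inhibition of the reporter signal across four replicates at the single tested dose of 50% or more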
* marks the source's active call; other numbers are inactive results; nt = not tested or not shown. Compounds with a hit are over-represented: about 2.2% of the library has one in this group of screens.

SMILES	TRAIL sens C8	KKLEB tox	CF NFkB block	HIF-2a inh	iPSC survival up	PPC-1+TRAIL kill	PPC1 cytotox	others
COc1cccc2sc(Nc3nc(-c4ccccn4)cs3)nc12	28	14	-76	-299	-3	26	30
CC(C)(C)c1ccc(Cn2nnc3c(=O)[nH]c(C4CCCN(C(=O)Cc5cccs5)C4)nc32)cc1 (configuration not stated)	-14	17	-8	-23	1	-3	nt
CCN(CC)c1ccc(C(=O)Nc2cccc(F)c2)cc1	42	0	-10	-194	-4	16	16
CCOC(=O)C1=C(CSc2nc(-c3ccncc3)ccc2C#N)OC(N)=C(C#N)C1c1cccnc1 (configuration not stated)	4	4	-4	-90	-5	9	nt
CCOC(=O)CNC(=O)CSc1nnc(NC(=O)c2ccc(C)cc2)s1	88*	-18	7	45*	-1	92*	92*	HIF-2a inh conf=65*;HIF-1a cs=-12
CC(=O)c1ccc(-c2cnc3c(NC=O)cc(-c4ccc(C(=O)N5CCOCC5)cc4)cn23)cc1	-1	-17	39	36	-2	nt	nt
Cn1c(SC2=CS(=O)(=O)c3ccccc32)nc2ccccc21	22	-27	91*	91*	-4	1	nt	CF NFkB inh conf=98*;HIF-2a inh conf=-9;HIF-1a cs=77*
CCCOc1ccc2c(=O)c(N3C(=O)c4ccccc4C3=O)c(C)oc2c1	-6	-12	5	2	-2	-16	-10
O=C(CBr)Nc1c2c(nn1-c1ccccc1)CSC2	1	10	-12	3	1	nt	nt
CCCCCCCCCn1c2c(c(=N)c3c1CCC3)CCC2	77*	-62*	55*	21	-1	42	44	Mdm2 MdmX conf=101*
N/C(=N\OC(=O)c1ccccc1)c1cccnc1	2	5	-12	-233	1	5	nt
Nc1ncnc2c1c(-c1ccc(Oc3ccccc3)cc1)cn2C1CCCC1	24	-10	53*	67*	-5	nt	nt	CF NFkB inh conf=81*;HIF-2a inh conf=55*;HIF-1a cs=65*
Cc1ccc2sc(N(CCCN(C)C)C(=O)CN3C(=O)c4ccccc4C3=O)nc2c1C	-9	-5	2	9	0	10	nt
Clc1cccc(-c2nc(-c3ccccn3)no2)c1	77*	-25	-30	53*	-4	70*	66*	HIF-2a inh conf=72*;HIF-1a cs=65*
C/C(=N\NC(=O)c1n[nH]c2c1CCC2)c1cccs1	80*	-25	15	72*	-1	68*	67*	HIF-2a inh conf=83*;HIF-1a cs=50
O=C(N/N=C/c1cccs1)c1n[nH]c2c1CCCC2	74*	-7	11	47*	-1	56*	46	HIF-2a inh conf=65*;HIF-1a cs=57*
COc1cccc(-c2cc(N3CCN(C(=O)c4ccoc4)CC3)n3nc(-c4cccc(Cl)c4)cc3n2)c1	48	8	7	-6	2	nt	nt
Cc1onc(-c2ccc(Cl)cc2)c1-c1ccnc(SCC(=O)Nc2cc(Cl)cc(Cl)c2)n1	19	-13	10	28	0	4	nt
COCCNC(=O)C(=O)c1c(-c2ccccc2)[nH]c2ccccc12	-1	5	-8	-8	0	-15	nt
Cc1cc(C)c(C(=O)/C=C/c2ccc(C(C)C)cc2)c(=O)[nH]1	13	-22	59*	59*	-2	-3	nt	CF NFkB inh conf=53*;Mdm2 MdmX conf=103*;HIF-2a inh conf=53*;HIF-1a cs=102*
CCCC(=O)N1CCCC1(C)C(=O)N(C)Cc1cccc2ccccc12 (configuration not stated)	8	8	-27	26	-1	nt	nt
COc1ccc(C(=O)/C=C2/C(=O)Nc3ccccc32)c(OC)c1	28	-40	84*	91*	-1	nt	nt	CF NFkB inh conf=29;HIF-2a inh conf=64*;HIF-1a cs=88*
COCCn1c(C)cc(C(=O)COC(=O)c2n[nH]c3ccccc23)c1C	88*	-59*	10	47*	-4	82*	84*	HIF-2a inh conf=45*;HIF-1a cs=31
Cc1ccc(-c2nc(-c3ccccn3)no2)cc1	92*	-73*	-6	87*	-4	93*	92*	Mdm2 MdmX conf=95*;HIF-2a inh conf=95*;HIF-1a cs=94*
C/C(=N\NC(=O)c1ccccc1NC(=O)c1ccc(Cl)cc1)c1ccncc1	94*	-17	7	38	-6	97*	97*
SMILES	TRAIL sens C8	KKLEB tox	CF NFkB block	HIF-2a inh	iPSC survival up	PPC-1+TRAIL kill	PPC1 cytotox	others
Cc1ccc(Nc2nc(N)nc(CCl)n2)c(C)c1	96*	-72*	83*	-95	-1	92*	92*	Mdm2 MdmX conf=103*
CC(=O)Nc1ccc(SCC(=O)c2cc(C)n(Cc3cccs3)c2C)cc1	39	-56*	13	71*	0	39	39	HIF-2a inh conf=82*;HIF-1a cs=89*
COc1ccc(NC(=O)c2cc([N+](=O)[O-])ccc2O)cc1	91*	6	37	71*	-5	75*	77*	HIF-2a inh conf=86*;HIF-1a cs=102*
O=C(Nc1ccc(N2CCCCC2)cc1)c1ccccn1	93*	-77*	-5	93*	-5	97*	96*
c1ccc(CSCc2cn3ccccc3n2)cc1	3	6	-22	-218	-1	-4	-6
COc1ccc2c(C)nc(Nc3nc(-c4ccccc4)cc(=O)[nH]3)nc2c1	41	3	64*	-52	0	42	44	CF NFkB inh conf=-59
